SMN2 splice enh: enhancers of SMN2 splice variant expression | AID 1458 | 210,000 tested, 2.8% active | Potency, µM (titrated, usually from 46.1 µM), for inactives: at the top dose activity change, positive = activation, most hits filed as activators | HEK293 SMN2-luciferase splicing reporter, luminescence, 30-36 h; also: % of control where 0% means no effect; nearly all actives have a fitted effect of over 55% in size
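HEK293 cells carry an SMN2 minigene-luciferase reporter in which exon 7 inclusion puts luciferase in frame. Cells were seeded at 2000 cells/well, attached for 10-12 hours, then exposed to compounds for 30-36 hours at 37C before ONE-Glo luminescence.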
ELG1 genotoxic: genotoxicity induction in ELG1-luciferase HEK293T cells | HEK293T ELG1-luciferase reporter, luminescence, 16 h | Potency, µM (doses to about 46 µM), for the others: at the top dose activity change, positive = activation, usual class: activators | 330,000 tested, 1.3% active | AID 504466; also: % of control where 0% means no effect; nearly all actives have a fitted effect of over 60% in size
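Cells (2,000/well) expressing the ELG1-luciferase fusion are dosed by pin tool and kept 16 hr at 37 °C, 5% CO2. Signal comes from ONE-Glo luciferase reagent after 30 min at room temperature.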
FLuc modulator: counter-screen for miR-21 project: firefly luciferase inhibitors or activators | P08659 | purified FLuc, Km substrates, luminescence inhibition | Potency, µM (titrated, usually from 57.5 µM), for the others: at the top dose activity change, negative = inhibition, most hits filed as inhibitors | 360,000 tested, 6.9% active | AID 588342;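 also: plate controls were vehicle for no effect and reference inhibitor for full effect; nearly all actives have a fitted effect of over 55% in size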
Target sequence (P08659 whole entry, looked up): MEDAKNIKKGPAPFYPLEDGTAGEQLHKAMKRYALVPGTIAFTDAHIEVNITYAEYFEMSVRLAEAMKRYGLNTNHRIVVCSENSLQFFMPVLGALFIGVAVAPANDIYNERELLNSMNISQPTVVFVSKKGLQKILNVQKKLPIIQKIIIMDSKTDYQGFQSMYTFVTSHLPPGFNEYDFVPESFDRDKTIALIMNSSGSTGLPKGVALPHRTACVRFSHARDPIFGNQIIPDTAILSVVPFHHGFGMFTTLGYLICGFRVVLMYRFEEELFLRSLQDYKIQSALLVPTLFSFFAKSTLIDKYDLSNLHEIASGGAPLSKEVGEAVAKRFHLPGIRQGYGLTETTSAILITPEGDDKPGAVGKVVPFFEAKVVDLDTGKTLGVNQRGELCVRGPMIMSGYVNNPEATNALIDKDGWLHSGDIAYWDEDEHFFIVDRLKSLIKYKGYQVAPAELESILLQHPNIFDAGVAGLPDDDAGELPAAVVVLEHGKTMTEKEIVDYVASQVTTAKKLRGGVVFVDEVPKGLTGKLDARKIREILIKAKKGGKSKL
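Purified P. pyralis luciferase, 10 nM final, with Km-level 10 uM D-luciferin and 10 uM ATP in 50 mM Tris acetate pH 7.5, 10 mM Mg acetate, 0.01% Tween-20, 0.05% BSA; 6-point qHTS titration about 60 µM downward; luminescence read.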
p53 reactivator: restores transcriptional activity of mutant p53; 320,000 tested, 0.063% active; AID 504706; H1299 p53-A138V BP100-luciferase reporter, luminescence, 24 h; Potency, µM (titrated, usually from 92.2 µM), for inactives: at the top dose activity change, positive = activation, hits mostly activators; also: % of control where 0% means no effect; nearly all actives have a fitted effect of over 45% in size
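H1299 (p53-null), stable ts p53-A138V + BP100-Luc; 1000 cells/well, Opti-MEM/10% FBS; cpd 4 pt, 1:5; 24 h, 37 deg C, 5% CO2; detection reagent 10 min RT; luminescence.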
NPC1 prom act: NPC1 promoter activation. Huh7 NPC1 promoter luciferase reporter, 24 h. Potency, µM (highest dose often 9.22 µM), without a hit: top-dose activation, usual class: activators. 320,000 tested, 2.4% active. AID 485313; also: % of control where 0% means no effect; nearly all actives have a fitted effect of over 60% in size
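Stable NPC1-promoter luciferase Huh7 line; cpd (DMSO) 24 h, 37 °C, 5% CO2; Amplite luciferase reagent 10 min RT; luminescence readout. qHTS format.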
Rab9 promoter act: activates the Rab9 promoter. Huh7 Rab9 promoter-luciferase reporter, luminescence, 24 h. Potency, µM (doses to about 9.22 µM), for inactives: at the top dose activation, negative = inhibition, most hits filed as activators. 320,000 tested, 2.8% active. AID 485297; also: % of control where 0% means no effect; nearly all actives have a fitted effect of over 60% in size
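Stable Rab9-luc Huh7, 1500 cells/well, 2 h settle; cmpd in DMSO, 24 h, 37 °C/5% CO2; luciferase reagent 10 min RT; luminescence.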
The depositor's hits bear a star; ? = inconclusive; nt = not tested or not shown; [ ] = another dose, or the depositor's remark. This is a sample that favours compounds with a hit; in the whole collection about 7.3% have one here. Calls follow the shape of the dose curve; as a rule, active = well fitted curve in the direction sought with a large enough effect; inconclusive = small, poorly fitted or top-dose-only effect, or another doubt; inactive = no such curve, though single readings can be large; an effect the other way counts as inactive or inconclusive. Potency is read from the fitted curve at half-maximal effect.

SMILES | SMN2 splice enh | ELG1 genotoxic | FLuc modulator | p53 reactivator | NPC1 prom act | Rab9 promoter act
O=C(CCCN1C(=O)/C(=C/c2ccc(F)cc2)SC1=S)NCCCn1ccnc1 | nt | -5% | ? | 0% | -3% | -3%
CSc1ccccc1NC(=O)c1cnc2scc(C)n2c1=O | ? | 18µM* | ? | 22% | 0% | 22%
C#CCSc1nnc(-c2ccc(O)cc2)o1 | ? | ? | ? | 27% | 27% | ?
Cc1cccn2cc(-c3ccccc3)nc12 | 11µM* | ? | 3µM* | ? | 1.6µM* | 1.8µM*
Cc1ccn2c(NC3CCCCC3)c(-c3cccc(SC4CCCCC4)c3)nc2c1 | nt | -3% | nt | 2% | nt | nt
CCOC(=O)c1scc(-c2ccccc2)c1S(=O)(=O)N1CCN(c2ccccc2OC)CC1 | nt | nt | 0% | nt | nt | nt
O=C(CSCc1ccc(Cl)cc1)NCCSCc1ccco1 | nt | -2% | -16% | -3% | -11% | -3%
NC(=O)c1c(NC(=O)c2ccncc2)sc2c1CCCC2 | -80% | 5% | 11µM* | 5% | ? | ?
O=c1c2cccnc2n(Cc2ccccc2F)c(=O)n1Cc1ccc(F)cc1 | -2% | nt | 0% | nt | nt | nt
O=C(Nc1ccc2c(c1)OCO2)c1ccc(Br)s1 | 13µM* | 1.8µM* | 3.4µM* | ? | 1.8µM* | 1.6µM*
Cc1cc(O)c2c(C)c(CC(=O)NCc3ccccc3Cl)c(=O)oc2c1 | 1% | nt | -2% | nt | nt | nt
N#CCC(=O)N/N=C/c1ccc(OS(=O)(=O)c2ccccc2)cc1 | -6% | 0% | 1% | 2% | -2% | 3%
O=C(COC(=O)CNC(=O)c1ccccc1F)NC12CC3CC(CC(C3)C1)C2 | nt | 5% | nt | 4% | 0% | -3%
O=C(CN1C(=O)S/C(=C\C=C\c2ccccc2)C1=O)N1CCOCC1 | nt | 13% | 4.8µM* | 2% | 19% | 26%
Cc1nc2ccc(NC(=O)c3sccc3C)cc2s1 | 11µM* | ? | 7.6µM* | ? | 1.8µM* | 2.2µM*
Cc1nn(CC(C)C)c(Cl)c1C(=O)N(c1ccc(Cl)cc1F)S(C)(=O)=O | nt | -6% | 0% | -8% | -2% | -1%
O=C(c1ccc(CSc2nc3ccncc3[nH]2)cc1)N1CCCCCC1 | nt | ? | 15µM* | ? | ? | ?
COc1cccc(-c2cc(C(=O)Nc3ccc(OC)cc3OC)no2)c1 | 4% | nt | ? | nt | nt | nt
O=C(Nc1cc(Cl)ccc1Cl)c1noc2c1CCCC2 | nt | 1% | -9% | -3% | 2% | -2%
CCOc1nc(NCc2ccco2)nc(Nc2ccccc2F)n1 | 7.1µM* | ? | -17% | ? | 29% | 30%
COc1cccc(-c2nc3ccccc3s2)c1 | ? | 2.1µM* | 0.85µM* | ? | 13% | ?
CC(=Nc1ccc(C)cc1)c1sc2ccccc2c1O | 0.63µM* | 0.73µM* | 0.43µM* | 23% | 1.8µM* | 0.89µM*
COc1ccc(C2CC(c3ccc(Cl)cc3)=NN2C(C)=O)cc1 (stereo unspecified) | nt | 15% | 24µM* | -17% | ? | ?
O=C(Nc1nc2ccccc2n1CCOc1ccccc1Cl)c1ccccc1 | 18% | nt | 4.8µM* | nt | nt | nt
Cc1cc(NC(=O)Nc2csc3c2CCCC3)ccc1Br | -1% | nt | ? | nt | nt | nt
COc1ccc(CCC(=O)NC2CCC(C)CC2)cc1 (stereo unspecified) | nt | 2% | -1% | -10% | -3% | -5%
COc1ccc(Cc2nn3c(Cn4nnc5ccccc54)nnc3s2)cc1 | -59% | -5% | 11µM* | -2% | 3% | -2%
CC1(OC(=O)C2CCCC2)C(=O)C=C2C=C(c3ccsc3)N(c3cccc(C#N)c3)C=C2C1=O (stereo unspecified) | 8%[9.22 µM] | nt | nt | nt | nt | nt

Screening data as filed in PubChem BioAssay.
